Experimental data taken from PubChem BioAssay (EPA / NIEHS).
Active and inactive are the calls of the source. Rule for the calls: active = hit-call score of the fitted dose curve at least 0.9, where 1 is the maximum; inactive = score below 0.9.

The compounds below were run on Matrix Metallopeptidase 9 (MMP9), MMP9 (gene 4318) (assay: BSK_KF3CT_MMP9: BioMAP Diversity Plus: KF3CT Assay for Matrix Metallopeptidase 9 (MMP9) Biomarker Activity (AID 2283074)). Settings: primary human keratinocytes with fibroblasts; actives raise or lower the signal.
Description: BSK_KF3CT is a cell-based, multiplexed-readout assay that uses keratinocytes and foreskin fibroblasts, a human skin primary cell co-culture, with measurements taken at 24 hours after chemical dosing in a 96-well plate.BSK_KF3CT_MMP9 is an assay component measured in the BSK_KF3CT assay. It measures MMP-9 antibody related to regulation of gene expression using ELISA technology.Data from the assay component BSK_KF3CT_MMP9 was analyzed into 1 assay endpoint. This assay endpoint, BSK_KF3CT_MMP9, was analyzed with bidirectional fitting relative to DMSO as the negative control and baseline of activity. Using a type of binding reporter, gain or loss-of-signal activity can be used to understand changes in the signaling as they relate to the gene MMP9. Furthermore, this assay endpoint can be referred to as a primary readout, because this assay has produced multiple assay endpoints where this one serves a signaling function. To generalize the intended target to other relatable targets, this assay endpoint is annotated to the protease intended target family, where the subfamily is matrix metalloproteinase.
The levels of cell surface (or secreted, indicated by the prefix "s") biomarker endpoints were measured by ELISA. Overt cytotoxicity to cells in confluent adherent cultures (all systems other than the BT system) was assessed by measuring total protein levels using sulforhodamine B (SRB) staining in parallel cultures at the time of biomarker measurements, indicated as SRB endpoints. For proliferation assays for adherent cell types, individual cell types are cultured at sub-confluence and relative cell numbers quantified by SRB staining at time points optimized for each system (48 h: 3C and CASM3C systems; 72 h: BT and HDF3CGF systems; 96 h: SAg system). SRB was performed by staining cells with 0.1% SRB after fixation with 10% TCA and reading wells at 560 nm.Viability and proliferation of PBMC (T cells) was quantified by Alamar Blue reduction for the SAg and BT systems. For PBMC viability (referred to as PBMC Cytotoxicity within the assay endpoint names), cells were plated (75,000/well in a 96-well plate) and then chemical samples added for 1 h before addition of activators, SEB and TSST-1 (20 ng/mL final concentration each). Cells were incubated for 90 h. Then, Alamar Blue (20 uL/well) (Invitrogen, Cat DAL1100) was added for 6 h, and the plates were read with a fluorescence microplate reader at 546/580 nm (excitation/emission). For PBMC proliferation, cells were plated and activated as above but incubated for only 16 h prior to addition of Alamar Blue. Plates were read after 6 h.

Row | Compound | outcome | AC50
1 | Cc1ccc(Cl)cc1 | inactive | –
2 | Nc1ccc(S(=O)(=O)c2ccc(N)cc2)cc1 | inactive | –
3 | O=C(OCCCCCOC(=O)c1ccccc1)c1ccccc1 | inactive | –
4 | Oc1ccc2c(c1)OC[C@@H](N1CCC(O)(c3ccc(F)cc3)CC1)[C@H]2O | inactive | –
5 | CC(=O)OCCOCCOCCOC(C)=O | inactive | –
6 | OC[C@@H](O)[C@@H](O)[C@H](O)[C@H](O)CO | inactive | –
7 | C1CCC(SSC2CCCCC2)CC1 | – | 13.7 µM (active)
8 | COC(=O)c1ccc(O)cc1 | inactive | –
9 | COc1ccc2c(c1)c(CC(=O)O)c(C)n2C(=O)c1ccc(Cl)cc1 | inactive | –
10 | CCCCN(CCCC)CCCC | inactive | –
11 | Cc1cc(NC(=O)C(=O)O)cc(C)c1Oc1ccc(O)c2c1CCC2 | inactive | –
12 | CC1(C)CC(N=C=O)CC(C)(CN=C=O)C1 (stereo not given) | inactive | –
13 | CCCCCCCCCCCC(=O)OC | inactive | –
14 | CC(C)(C)c1cc(O)c(C(C)(C)C)cc1O | inactive | –
15 | CCCCCCCCCCCCCCCCCC(=O)O | inactive | –
16 | O=C(O)CCCCC(=O)O | inactive | –
17 | CCCCc1ccc2c(n1)[C@@H](c1ccc(OC)cc1C[C@H](C)C(=O)O)[C@H](C(=O)O)[C@H]2c1ccc2c(c1)OCO2 | inactive | –
18 | Cc1cccc([N+](=O)[O-])c1C | inactive | –
19 | Cc1ccc(C)c(O)c1C | inactive | –
20 | C=CCc1ccc(O)c(OC)c1 | inactive | –

Row | Compound | outcome | AC50
21 | C[Si]1(C)O[Si](C)(C)O[Si](C)(C)O[Si](C)(C)O1 | inactive | –
22 | O=[N+]([O-])C(CO)(CO)CO | inactive | –
23 | Cc1ccccc1Cl | inactive | –
24 | CN1CCN(Cc2cc(-c3ccc4[nH]c(=O)oc4c3)co2)[C@@H](c2ccc(F)cc2)C1 | – | 17.6 µM (active)
25 | O=C(O)Cc1ccccc1Nc1c(Cl)cccc1Cl | inactive | –
26 | CCCCCCC(=O)OCC | inactive | –
27 | NCC1(Cc2noc(=O)[nH]2)CCCCC1 | inactive | –
28 | CCOC(=O)CCC(=O)OCC | inactive | –
29 | CC=Cc1ccc(O)c(OC)c1 | inactive | –
30 | C[C@]12C=CC(=O)C=C1CC[C@@H]1[C@@H]2C(=O)C[C@@]2(C)[C@H]1CC[C@]2(O)C(=O)CO | inactive | –
31 | Cc1cc(=O)[nH]c(=S)[nH]1 | inactive | –
32 | CCCCCCCCCCCCCCCC | inactive | –
33 | Clc1cc(Cl)c(Cl)cc1Cl | inactive | –
34 | Cc1nc(-c2ccc3c(c2)CCN(CCC2CCC(NC(=O)/C=C/c4ccc(F)cc4)CC2)CC3)no1 (stereo not given) | inactive | –
35 | NC(=O)Cn1c(=O)cc(CCN2CCN(c3nccc4sccc34)CC2)c2ccc(F)cc21 | inactive | –
36 | CCCCCCCCCCC | inactive | –
37 | CCCCCCCCCCO | inactive | –
38 | c1cc(-c2ccncc2)ccn1 | inactive | –
39 | CC(=O)OC/C=C(\C)CCC=C(C)C | inactive | –
40 | CCOC(=O)C(C)(C)Oc1ccc(Cl)cc1 | inactive | –
